What all share (experiment): glycan array binding signal (z-score within array); higher = stronger binding
Holding throughout (settings): glycan notation: IUPAC condensed, linker removed

Assay [1] deals with Neu5Ac(a2-8)Neu5Ac(a2-3)Gal(b1-4)Glc. Put shortly:
(§1)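 From the Consortium for Functional Glycomics database, 3228 arrays were curated, keeping only those whose protein sequence was available. Binding is given as a within-array Z-score averaged across arrays sharing a protein sequence and across linkers. Negative Z-scores can be read as non-binding.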

Assay [2] relates to Neu5Ac(a2-8)Neu5Ac(a2-8)Neu5Ac(a2-3)[GalNAc(b1-4)]Gal(b1-4)Glc. A digest of the protocol: as §1
The subject of assay [3] is Neu5Gc(a2-3)Gal(b1-3)[Fuc(a1-4)]GlcNAc. A digest of the protocol:
as §1

For assay [4], the system named is Neu5Ac(a2-8)Neu5Ac(a2-3)[Gal(b1-3)GalNAc(b1-4)]Gal(b1-4)Glc. A digest of the protocol:
as §1

Assay [5] has as its system Neu5Gc(a2-3)Gal(b1-3)GlcNAc. Put shortly:
as §1

Assay [6] has as its system Neu5Ac(a2-8)Neu5Ac(a2-8)Neu5Ac(a2-8)Neu5Ac(a2-8)Neu5Ac(a2-8)Neu5Ac(a2-8)Neu5Ac(a2-8)Neu5Ac. Put shortly:
as §1

The test system of assay [7] is Neu5Ac9Ac(a2-6)Gal(b1-4)GlcNAc. Put shortly:
as §1

The test system of assay [8] is Neu5Gc(a2-3)Gal(b1-4)GlcNAc. Put shortly:
as §1

This excerpt belongs to a sample that is enriched for the strongest signals.

As for Actinohivin (Actinomycete K97), the figures for the “glycan array binding signal (z-score)” value in assay [1], in assay [2] and in assay [3] were -0.163, -0.14 and -0.168, respectively.

As for “AgI/II Vhelical-GFP (Streptococcus mutans)”, the “glycan array binding signal (z-score)” value was found to be 0.136 in assay [4] and 0.551 in assay [5].

In the case of “SiiE (Salmonella typhimurium), A0A0H3NVH0”, the “glycan array binding signal (z-score)” value in assay [2] was -0.437.

For the substance MIC3-MAR1b (Eimeria tenella), B6VCV4, the “glycan array binding signal (z-score)” value in assay [6] is -0.531.

With MIC3-MAR5 (Eimeria tenella), B6VCV4, in assay [6], the “glycan array binding signal (z-score)” value was -0.75.

As for GspB (Streptococcus gordonii), Q939N5, in assay [7], the “glycan array binding signal (z-score)” value came to 2.97.

Regarding LcI (Legionella pneumophila), in assay [7], the “glycan array binding signal (z-score)” value stood at 0.198.

Consider “SpGH101 (Streptococcus pneumoniae), Q8DR60”, for which the “glycan array binding signal (z-score)” value in assay [8] is -0.177.

Regarding AgI/IIC123-GFP (Streptococcus mutans), the “glycan array binding signal (z-score)” value in assay [8] is -0.472.

The record behind these values is the supplement of paper PMC8728848.
